{"source": "the supplement of paper PMC8728848", "binders": {"B1": {"name": "OrfX (Escherichia coli), Q9X4B6_ECOLX (protein)", "chain": "MIKIARIAVTLGLLSSLGAQAYAAGLVVNDNDLRNDLAWLSDRGVIHLSLSTWPLSQEEIARALKKAKPSYSSEQVVLARINQRLSALKADFRVTGYTSTDQPGTPQGFGQTQPADNSLGLAFNNSGEWWDVHLQGNVEGGERISNGSRFNANGAYGAVKFWNQWLSFGQVPQWWGPGYEGSLIRGDAMRPMTGFLMQRAEQAAPETWWLRWVGPWQYQISASQMNQYTAVPHAKIIGGRFTFTPFQSLELGASRIMQWGGEGRPQSFSSFWDGFTGHDNTGTDNEPGNQLAGFDFKFKLEPTLGWPVSFYGQMVGEDESGYLPSANMFLGGVEGHHGWGKDTVNWYVEAHDTRTNMSRTNYSYTHHIYKDGYYQQGYPLGDAMGGDGQLIAGKVELITEDNQRWSTRLVYAKVNPENQSINKAFPHADTLKGLQLGWSGDVYQSVRLNTSLWYTNANNSDSDDVGASAGIEIPFSL"}}, "assay_in_all_cases": "glycan array binding signal (z-score within array); higher = stronger binding", "details_in_all_cases": "glycan notation: IUPAC condensed, linker removed", "key": {"[1]": {"target": "Fuc(a1-2)Gal(b1-4)GlcNAc(b1-3)Gal(b1-4)GlcNAc", "in_short": "(§1)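 The binding signal is a Z-score computed within each array and averaged over linkers. Arrays of the same protein sequence at different concentrations or buffers were also averaged together. Data originate from 3228 arrays in the Consortium for Functional Glycomics database, kept only where the protein sequence was available.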"}, "[2]": {"target": "Fuc(a1-2)Gal(b1-4)GlcNAc(b1-3)[Fuc(a1-2)Gal(b1-4)GlcNAc(b1-6)]GalNAc", "in_short": "as §1"}, "[3]": {"target": "Fuc(a1-2)Gal(b1-4)[Fuc(a1-3)]GlcNAc(b1-2)Man(a1-3)[Fuc(a1-2)Gal(b1-4)[Fuc(a1-3)]GlcNAc(b1-2)Man(a1-6)]Man(b1-4)GlcNAc(b1-4)GlcNAc", "in_short": "as §1"}, "[4]": {"target": "Fuc(a1-2)Gal(b1-4)[Fuc(a1-3)]GlcNAc(b1-2)[Fuc(a1-2)Gal(b1-4)[Fuc(a1-3)]GlcNAc(b1-4)]Man(a1-3)[Fuc(a1-2)Gal(b1-4)[Fuc(a1-3)]GlcNAc(b1-2)Man(a1-6)]Man(b1-4)GlcNAc(b1-4)GlcNAc", "in_short": "as §1"}, "[5]": {"target": "Fuc(a1-2)Gal(b1-4)[Fuc(a1-3)]GlcNAc(b1-3)Gal(b1-4)[Fuc(a1-3)]GlcNAc(b1-3)Gal(b1-4)[Fuc(a1-3)]GlcNAc", "in_short": "as §1"}, "[6]": {"target": "Fuc(a1-2)Gal(b1-4)[Fuc(a1-3)]GlcNAc(b1-3)GalNAc", "in_short": "as §1"}, "[7]": {"target": "Fuc(a1-2)[Gal(a1-3)]Gal(b1-4)[Fuc(a1-3)]Glc", "in_short": "as §1"}, "[8]": {"target": "Fuc(a1-2)[Gal(a1-4)]Gal(b1-4)GlcNAc", "in_short": "as §1"}, "[9]": {"target": "Fuc(a1-2)[GalNAc(a1-3)]Gal", "in_short": "as §1"}, "[10]": {"target": "Fuc(a1-2)[GalNAc(a1-3)]Gal(b1-4)Glc", "in_short": "as §1"}, "[11]": {"target": "Fuc(a1-2)[GalNAc(a1-3)]Gal(b1-4)[Fuc(a1-3)]GlcNAc", "in_short": "as §1"}, "[12]": {"target": "Fuc(a1-3)[Gal3S(b1-4)]GlcNAc6S", "in_short": "as §1"}, "Gal(a1-3)Gal(b1-4)Glc": {"target": "Gal(a1-3)Gal(b1-4)Glc", "in_short": "as §1"}, "[13]": {"target": "Gal(a1-4)Gal(b1-4)GlcNAc(b1-3)Gal(b1-4)Glc", "in_short": "as §1"}, "[14]": {"target": "Gal(b1-3)GalNAc(a1-3)[Fuc(a1-2)]Gal(b1-4)Glc", "in_short": "as §1"}, "[15]": {"target": "Gal(b1-3)GlcNAc(b1-2)Man(a1-3)[GlcNAc(b1-4)][Gal(b1-3)GlcNAc(b1-2)Man(a1-6)]Man(b1-4)GlcNAc(b1-4)GlcNAc", "in_short": "as §1"}, "[16]": {"target": "Gal(b1-4)GalNAc(b1-3)[Fuc(a1-2)]Gal(b1-4)GlcNAc", "in_short": "as §1"}, "[17]": {"target": "Gal(b1-4)GlcNAc(b1-2)Man(a1-3)Man(b1-4)GlcNAc(b1-4)GlcNAc", "in_short": "as §1"}, "Gal(b1-4)GlcNAc6P": {"target": "Gal(b1-4)GlcNAc6P", "in_short": "as §1"}, "Gal(b1-6)Gal": {"target": "Gal(b1-6)Gal", "in_short": "as §1"}, "Gal3S(b1-4)Glc": {"target": "Gal3S(b1-4)Glc", "in_short": "as §1"}, "[18]": {"target": "Gal3S(b1-4)[Fuc(a1-3)]Glc6S", "in_short": "as §1"}, "Gal6S(b1-4)GlcNAc6S": {"target": "Gal6S(b1-4)GlcNAc6S", "in_short": "as §1"}, "GalNAc(b1-4)Gal(b1-4)Glc": {"target": "GalNAc(b1-4)Gal(b1-4)Glc", "in_short": "as §1"}, "GalNAc6S(b1-4)GlcNAc": {"target": "GalNAc6S(b1-4)GlcNAc", "in_short": "as §1"}, "[19]": {"target": "GlcNAc(a1-4)Gal(b1-4)GlcNAc(b1-3)Gal(b1-4)[Fuc(a1-3)]GlcNAc(b1-3)Gal(b1-4)[Fuc(a1-3)]GlcNAc", "in_short": "as §1"}, "[20]": {"target": "GlcNAc(b1-3)[GlcNAc(b1-4)][GlcNAc(b1-6)]GlcNAc", "in_short": "as §1"}, "[21]": {"target": "Man(a1-2)Man(a1-2)Man(a1-6)[Man(a1-3)]Man", "in_short": "as §1"}, "[22]": {"target": "Neu5Ac(a2-3)Gal(b1-3)GlcNAc(b1-3)Gal(b1-3)GlcNAc", "in_short": "as §1"}, "[23]": {"target": "Neu5Ac(a2-3)Gal(b1-3)GlcNAc6S", "in_short": "as §1"}}, "note": "The entries come from a sample that favours the strongest signals as a whole."}
{"binder": "B1", "values": [{"measurement": "glycan array binding signal (z-score)", "setting": "[1]", "result": -0.191}, {"measurement": "glycan array binding signal (z-score)", "setting": "[2]", "result": 0.429}, {"measurement": "glycan array binding signal (z-score)", "setting": "[3]", "result": 0.202}, {"measurement": "glycan array binding signal (z-score)", "setting": "[4]", "result": -0.108}, {"measurement": "glycan array binding signal (z-score)", "setting": "[5]", "result": -0.02}, {"measurement": "glycan array binding signal (z-score)", "setting": "[6]", "result": 4.3}, {"measurement": "glycan array binding signal (z-score)", "setting": "[7]", "result": -0.132}, {"measurement": "glycan array binding signal (z-score)", "setting": "[8]", "result": -0.32}, {"measurement": "glycan array binding signal (z-score)", "setting": "[9]", "result": -0.116}, {"measurement": "glycan array binding signal (z-score)", "setting": "[10]", "result": -0.196}, {"measurement": "glycan array binding signal (z-score)", "setting": "[11]", "result": 0.042}, {"measurement": "glycan array binding signal (z-score)", "setting": "[12]", "result": 2.97}, {"measurement": "glycan array binding signal (z-score)", "setting": "Gal(a1-3)Gal(b1-4)Glc", "result": -0.261}, {"measurement": "glycan array binding signal (z-score)", "setting": "[13]", "result": -0.181}, {"measurement": "glycan array binding signal (z-score)", "setting": "[14]", "result": -0.182}, {"measurement": "glycan array binding signal (z-score)", "setting": "[15]", "result": 0.214}, {"measurement": "glycan array binding signal (z-score)", "setting": "[16]", "result": -0.145}, {"measurement": "glycan array binding signal (z-score)", "setting": "[17]", "result": -0.266}, {"measurement": "glycan array binding signal (z-score)", "setting": "Gal(b1-4)GlcNAc6P", "result": 0.611}, {"measurement": "glycan array binding signal (z-score)", "setting": "Gal(b1-6)Gal", "result": 0.048}, {"measurement": "glycan array binding signal (z-score)", "setting": "Gal3S(b1-4)Glc", "result": 0.076}, {"measurement": "glycan array binding signal (z-score)", "setting": "[18]", "result": 2.79}, {"measurement": "glycan array binding signal (z-score)", "setting": "Gal6S(b1-4)GlcNAc6S", "result": 2.74}, {"measurement": "glycan array binding signal (z-score)", "setting": "GalNAc(b1-4)Gal(b1-4)Glc", "result": 0.667}, {"measurement": "glycan array binding signal (z-score)", "setting": "GalNAc6S(b1-4)GlcNAc", "result": -0.318}, {"measurement": "glycan array binding signal (z-score)", "setting": "[19]", "result": 10.6}, {"measurement": "glycan array binding signal (z-score)", "setting": "[20]", "result": 11.2}, {"measurement": "glycan array binding signal (z-score)", "setting": "[21]", "result": -0.231}, {"measurement": "glycan array binding signal (z-score)", "setting": "[22]", "result": -0.096}, {"measurement": "glycan array binding signal (z-score)", "setting": "[23]", "result": -0.301}]}
